Measured values published in PubChem BioAssay (NCI).
“And” between values parts separate entries of the source, which are not always exact repeats. Equal values may be shown once. About 83,000 compounds went through this panel and 20% of them were active in at least one assay; those are over-represented in the sample as a whole.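 Values shown are percent growth following 48 h exposure of cells in 96-well plates to a single concentration of compound; below 10 was considered active.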 Unmarked numbers belong to inactive results. The source made the active and inactive calls.

system: MDA-MB-468 breast; experiment: NCI-60 one-dose screen, 48 h (100 = growth as untreated, 0 = no growth, -100 = all killed); conditions: 10 µM unless noted

Row | Structure (SMILES) | growth
1 | Nc1ncnc2c1nc(N)n2C1OC(CO)C(O)C1O (stereo not given) | -73.6% (active)
2 | O=c1c(O)cccn1CCCNCCCN(CCCn1cccc(O)c1=O)CCCn1cccc(O)c1=O | 109%
3 | O=C(O)C[C@H](O)C[C@H](O)/C=C/c1c(C2CC2)nc2ccccc2c1-c1ccc(F)cc1 | 75.1%
4 | COC(=O)c1c2c(c(C)[n+]([O-])c1C)C(=O)C=C(NCc1ccc(F)cc1)C2=O | -67% (active)
5 | CC(=O)Nc1nc(C)c(C(=O)N/N=C/c2cccs2)s1 | 98.8%
6 | Cn1nc(N)c2cc([C@@H]3Nc4ccc5[nH]ncc5c4[C@H]4C5CCC(C5)[C@@H]34)ccc21 (stereo not given in full) | -2.64% (active)
7 | O=C1[C@H]2Cc3c([nH]c4ccccc34)[C@@H](c3ccc(Cl)cc3)N2C(=O)CN1C1CCN(Cc2c(Cl)cccc2Cl)CC1 | 98.3%
8 | O=C1C=Cc2ccccc2/C1=C/c1[nH]c(=O)[nH]c1O | 41.5%
9 | Cc1nc(Nc2ccccn2)sc1C(=O)/C=C/c1ccc(Br)cc1 | 27.3%
10 | CCc1ccc(-c2nnc(COc3ccc(-c4nc5ccccc5[nH]4)cc3OC)o2)cc1 | 86.9%
11 | c1n[nH]cc1-c1nc2ccc3[nH]ncc3c2c2c1CCCC2 | 15.2%
12 | CCCCC1CCc2cccc3c(SCC(=O)N(C)c4ccc(Cl)cc4)cc[n+]1c23 (stereo not given) | 106%
13 | COc1cc2oc(-c3cccc(NC(=O)c4cc(NC(=O)[C@H](C)NC(=O)OC(C)(C)C)ccc4C)c3)cc(=O)c2c(OC)c1OC | 84.3%
14 | S=c1[nH]nc(Cn2c3ccccc3c3ccncc32)o1 | 115%
15 | CN1CCN(Cc2ccc(NC(=O)c3cncc(C#Cc4c(N)ncc5c(F)cccc45)c3)cc2C(F)(F)F)CC1 | -82% (active)
16 | O=C(/C=C/c1ccc(C(F)(F)F)cc1)c1ccc(Nc2nc(NCCO)nc(Nc3ccc(Cl)cc3)n2)cc1 | 69.4%
17 | COc1cc(CCC[P+](c2ccccc2)(c2ccccc2)c2ccccc2)cc2c1OCO2 | -22.7% (active)
18 | Oc1c(I)cc(I)cc1CNCCCN(Cc1ccccn1)Cc1ccccn1 | -55.7% (active)
19 | C=C(Cl)C(=NC(C)(C)C)Nc1ccccc1C | 39.2%
20 | Cc1ccccc1-n1nnc(C(=O)Nc2nc3ccc(F)cc3s2)c1C | 32.8%

Row | Structure (SMILES) | growth
21 | CCOC(=O)N(O)c1ccc(/C=C/c2ccccc2)cc1 | -59.5% (active) and -52.6% (active)
22 | COc1ccc2c(c1)CCCN2c1c2ccccc2nc2ccccc12 | -3.81% (active)
23 | CCN1C(=O)N(CC)C2C1NN=c1s/c(=C\c3cc4ccccc4[nH]3)c(=O)n12 (stereo not given) | -9.55% (active)
24 | Cn1c2ccccc2c2c3c(c4c5ccccc5[nH]c4c21)C(=O)N(N)C3=O | -37.5% (active)
25 | CCCCn1c(-c2cccc(OC)c2)nc2cc(OC)c(OC)cc2c1=O | 107%
26 | Clc1ccc(C2CC(c3cccc(Nc4ccncc4)c3)=NN2c2cc(Cl)cc(Cl)c2)cc1 (stereo not given) | 84.9%
27 | COC(=O)[C@@H](CCCCNC(=O)[C@]12CCC(C)(C)C[C@@H]1C1=CC[C@@H]3[C@@]4(C)C/C(=C/c5ccco5)C(=O)C(C)(C)[C@@H]4CC[C@@]3(C)[C@]1(C)CC2)NC(=O)[C@]12CCC(C)(C)C[C@@H]1C1=CC[C@@H]3[C@@]4(C)C/C(=C/c5ccco5)C(=O)C(C)(C)[C@@H]4CC[C@@]3(C)[C@]1(C)CC2 | 109%
28 | Cc1cc(N2CCCC2)nc(NC2CCCC(Nc3ccnc4cc(Cl)ccc34)C2)n1 (stereo not given) | -56.1% (active)
29 | Cc1nc2ccccc2n1CC1C(=O)NC(=O)NC1=O | 107%
30 | COc1ccc(C(=O)Nn2c(NCC(=O)N3c4ccccc4Sc4ccccc43)nnc2-c2ccc(O)cc2)cc1 | 107%
31 | C=C(NC(=O)C(=C)NC(=O)c1csc(C2=NC3c4csc(n4)C4NC(=O)c5csc(n5)C(C(C)(O)C(C)O)NC(=O)C5CSC(=N5)C(=CC)NC(=O)C(C(C)O)NC(=O)c5csc(n5)C3(CC2)NC(=O)C(C)NC(=O)C(=C)NC(=O)C(C)NC(=O)C(C(C)CC)NC2C=Cc3c(C(C)O)cc(nc3C2O)C(=O)OC4C)n1)C(N)=O (stereo not given) | -55.6% (active)
32 | Cc1cccc(N=Nc2cccc(C)c2)c1 | 108%
33 | CCCCCCCCCCC(=O)CCCCCCCCCC | 107%
34 | O=C(CSc1nnc(-c2ccc(Cl)cc2)n1-c1ccccc1)Nc1ccc(Cl)cc1 | 4.06% (active)
35 | O=C1NC(=C(Cl)Cl)/C(=N/S(=O)(=O)N2CCC(C3(C(F)(F)F)N=N3)CC2)N1 | 32.7%
36 | Cc1nc(-c2ccccc2)cc2c(O)c(C(=O)NN)[nH]c(=O)c12 | 116%
37 | CCCCOC(=O)c1c(C)[nH]c(/C=C2\N=C(c3ccc[nH]3)C=C2OC)c1C | -58.2% (active)
38 | COc1ccc(-c2cn[nH]c2-c2cc(OC)c3c(c2)OCCO3)cc1 | 5.64% (active)
39 | CCc1nc2ccccc2[nH]1 | 109%
40 | CCOC(=O)C1=C(C)C(Cl)=N/C1=C\c1[nH]c(Cl)c(C)c1C(=O)OCC | 102%
